The values that follow come from PubChem BioAssay (NCATS).

Values joined by “and” are separate entries in the source; they are usually repeats but may differ in a detail not shown here. Equal values may be shown once. Inconclusive results are not listed. Active and inactive are the calls of the source. Unless noted, the call rests on the fitted dose curve; in most records, active means well fitted curve in the direction sought with a large enough effect; inconclusive means small, poorly fitted or top-dose-only effect, or another doubt; inactive means no such curve, though single readings can be large; an effect the other way counts as inactive or inconclusive.

Test [1] can be described thus: Cell Viability - LYMP2-001 (AID 921).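 Further: series mostly up to about 92 µM; 0% = DMSO only and full inhibition = tetraoctylammonium bromide control wells; nearly all actives have a fitted effect of over 70% in size.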 The essentials: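 Cellular ATP loss read by luciferase luminescence after 24 h compound exposure at 37 C in complete medium. LYMP2-001 lymphoblastoid cells, 2500/well; qHTS concentration-response data fitted with Hill equation for AC50.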
Test [2] can be described thus: MultiTox-Fluor Cytotoxicity Assay - LYMP1-002 - Dead Cells (AID 960).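 Further: cells exposed to compound for 16 h at 37 °C; 0% = DMSO and 100% = tetraoctylammonium bromide; nearly all actives have a fitted effect of over 60% in size.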 The procedure, abridged:
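Concentration-dependent increases in membrane-leaked protease activity are quantified in LYMP1-002 cells after 16 hr treatment; values are normalized against DMSO and tetraoctylammonium bromide (15 uM) controls and AC50 derived by Hill modeling.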

Test [3] can be described thus: Cell Viability - LYMP2-005 (AID 967).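 Further: series mostly up to about 92 µM; plate controls were DMSO only for no effect and 92 µM tetraoctylammonium bromide control for full effect.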 The essentials:
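LYMP2-005 human lymphoblastoid cells (2500/well) were treated with compounds for 24 h at 37 C. Intracellular ATP was then measured by CellTiter-Glo luminescence after 30 min at room temperature. AC50 values came from Hill-equation fits of qHTS concentration-response data.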

A short description of test [4]: Cell Viability - LYMP2-011 (AID 969).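 Further: cells exposed to compound for 24 hours; 0% = DMSO only and full inhibition = 92 µM tetraoctylammonium bromide; nearly all actives have a fitted effect of over 60% in size.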 The essentials:
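Cells seeded at 2500 per well rest 5 hr before compound addition, then incubate 24 hr at 37 C. CellTiter-Glo reagent is added for 30 min at room temperature before luminescence detection.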

Test [5] is described as follows: Cell Viability - LYMP2-013 (AID 970).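 Further: series mostly up to about 92 µM; 0% = DMSO only and full inhibition = tetraoctylammonium bromide control; nearly all actives have a fitted effect of over 55% in size.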 The procedure, abridged:
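In complete culture medium, human lymphoblastoid cells were dosed for 24 hr at 37 C, with tetraoctylammonium bromide (6.4pM to 92 uM) as positive control. Viability reflects luciferase-based ATP signal; AC50 derived from concentration-response curves.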

Test [6] in a line: Cell Viability - LYMP2-017 (AID 972).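 Further: series mostly up to about 92 µM; cells exposed to compound for 24 hours at 37 °C; on the % scale 0 is the no-effect control and ±100 the full control effect; nearly all actives have a fitted effect of over 55% in size.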 The essentials:
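In this qHTS format, lymphoblastoid cells in complete medium receive test compound for a day at 37 C before ATP content is quantified by luciferase luminescence. Reported AC50 figures come from standard Hill-equation curve fitting.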

Test [7] is described as follows: Cell Viability - LYMP2-023 (AID 975).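 Further: cellular ATP measured by luciferase luminescence as viability proxy; series mostly up to about 92 µM; cells exposed to compound for 24 hours at 37 °C; plate controls were DMSO only for no effect and 92 µM tetraoctylammonium bromide control for full effect; nearly all actives have a fitted effect of over 55% in size.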 The essentials:
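In this qHTS, ATP-based luciferase luminescence (CellTiter-Glo) is quantified in human lymphoblastoid cells after 24 hr compound treatment at 37 C; tetraoctylammonium bromide serves as positive control. Concentration-response curves are Hill-fitted to give AC50.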

The nature of test [8]: Cell Viability - LYMP2-002 (AID 977).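 Further: series mostly up to about 92 µM; plate controls were DMSO only for no effect and 92 µM tetraoctylammonium bromide for full effect.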 The procedure, abridged: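 In this qHTS viability screen, 2500 human lymphoblastoid cells per well receive compound for 24 hr at 37 C, and luciferase-based ATP luminescence gives the viability signal. Tetraoctylammonium bromide serves as positive control.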
Test [9] can be described thus: Cell Viability - LYMP2-007 (AID 979).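 Further: cells exposed to compound for 24 h before reading; 0% = DMSO only and the negative end = 92 µM tetraoctylammonium bromide; nearly all actives have a fitted effect of over 60% in size.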 The essentials:
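Measured via luciferase-based ATP quantitation: lymphoblastoid cells, 24 hr compound exposure at 37 C, AC50 from Hill fits.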

Test [10] in a line: Cell Viability - LYMP2-014 (AID 983).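 Further: series mostly up to about 92 µM; plate controls were DMSO only for no effect and 92 µM tetraoctylammonium bromide for full effect; nearly all actives have a fitted effect of over 50% in size.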 The procedure, abridged: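 Quantitative HTS in lymphoblastoid cells: 24 hr compound exposure, then CellTiter-Glo ATP luminescence. Positive control was tetraoctylammonium bromide, 6.4pM to 92 uM.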
A short description of test [11]: Cell Viability - LYMP2-016 (AID 984).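 Further: cells exposed to compound for 24 hours at 37 °C; on the % scale 0 is the no-effect control and ±100 the full control effect; nearly all actives have a fitted effect of over 55% in size.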 The procedure, abridged:
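Cytotoxicity was scored by luminescent ATP content (CellTiter-Glo) after 24 h compound exposure at 37 C of a human lymphoblastoid line at 2500 cells/well. Concentration-response data were fitted to the Hill equation for AC50.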

Test [12] is described as follows: Cell Viability - LYMP2-018 (AID 985).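 Further: plate controls were DMSO only for no effect and tetraoctylammonium bromide at 92 µM for full effect; nearly all actives have a fitted effect of over 50% in size.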 The procedure, abridged:
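In this qHTS viability assay, cells are treated for 24 hr and cellular ATP is quantified by luciferase-based luminescence, with tetraoctylammonium bromide as positive control.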

Test [13] in a line: Cell Viability - LYMP2-020 (AID 986). The procedure, abridged: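 Cells at 2500 per well receive a 24 hr compound exposure at 37 C. Viability is measured as ATP-dependent luciferase luminescence, with AC50 modeled from qHTS concentration-response curves.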
Test [14] can be described thus: Cell Viability - LYMP2-022 (AID 987). The procedure, abridged: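 In this qHTS cytotoxicity screen, compound titrations were incubated 24 hr at 37 C with human lymphoblastoid cells in complete medium. Luciferase-based ATP luminescence provided the viability signal.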
Test [15] in a line: Cell Viability - LYMP2-024 (AID 988).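 Further: plate controls were DMSO only for no effect and 92 µM tetraoctylammonium bromide for full effect; nearly all actives have a fitted effect of over 60% in size.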 The essentials: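 Cells at 2500 per well received compound for 24 hr after a 5 hr settling period. Viability was scored by CellTiter-Glo luminescence, with AC50 from Hill fits.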
For test [16], the target named is Retinoic acid receptor RXR-alpha (Homo sapiens) (UniProt P19793). As to the kind of experiment: qHTS assay for small molecule agonists of retinoid X receptor alpha signaling (AID 588544; calls by dose curve;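 further: 0% = DMSO basal wells and 100% = reference agonist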). On the technique in general: qHTS replaces the single test concentration by a dilution series.
Test [17] is described as follows: qHTS assay for small molecule antagonists of retinoid X receptor alpha signaling (AID 588546; active means well fitted inhibition curve with a large enough effect in the signal ratio, with a control signal flat, not every such curve was filed as active; the % refers to the signal ratio;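 further: cells stimulated with 9-cis-retinoic acid as agonist; on the % scale 0 is the no-effect control and ±100 the full control effect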). Particulars: HEK293T RXRa-UAS-bla, beta-lactamase ratio, antagonist mode; measured here: W530 green channel, cytotoxicity proxy. The essentials: (§1)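 Beta-lactamase reporter inhibition, read as CCF4 fluorescence ratio (ex 405, em 460/530 nm) after 2 h at RT. HEK293T UAS-bla cells, 2500/well, were stimulated with 9-cis-RA at 500 or 100 nM final alongside test compound for 18 h at 37 C.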

Test [18] deals with Retinoic acid receptor RXR-alpha (Homo sapiens) (UniProt P19793). The description is as above. Particulars: HEK293T RXRa-UAS-bla, beta-lactamase ratio, antagonist mode. The essentials:
as §1

Test [19] can be described thus: qHTS assay for small molecule disruptors of the mitochondrial membrane potential - 1 hr assay (AID 651754; calls by dose curve; further: nearly all actives have a fitted effect of over 35% in size; further: potency means the concentration at half of the fitted maximal effect). The essentials:
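In this qHTS format, a 1 hr compound treatment of HepG2 cells precedes Mito-MPS staining, and membrane potential is judged from aggregate (red) against monomer (green) fluorescence intensity.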

A short description of test [20]: qHTS assay for environmental chemicals that activate the Aryl hydrocarbon Receptor (AhR) signaling pathway (AID 651777). Further: % of control where 0% means no effect; nearly all actives have a fitted effect of over 15% in size. Particulars: 1A2-DRE human hepatoma cells, luciferase, 24 h; activation: stronger effect = higher value. The procedure, abridged:
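Following a 24 hr incubation with test chemicals at 37 C and 5% CO2, 1A2-DRE human hepatoma cells received One-Glo reagent; after 30 min at room temperature, luciferase output reflected CYP1A2 induction via AhR.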

Sequence of Retinoic acid receptor RXR-alpha (Homo sapiens) (P19793 whole entry, looked up): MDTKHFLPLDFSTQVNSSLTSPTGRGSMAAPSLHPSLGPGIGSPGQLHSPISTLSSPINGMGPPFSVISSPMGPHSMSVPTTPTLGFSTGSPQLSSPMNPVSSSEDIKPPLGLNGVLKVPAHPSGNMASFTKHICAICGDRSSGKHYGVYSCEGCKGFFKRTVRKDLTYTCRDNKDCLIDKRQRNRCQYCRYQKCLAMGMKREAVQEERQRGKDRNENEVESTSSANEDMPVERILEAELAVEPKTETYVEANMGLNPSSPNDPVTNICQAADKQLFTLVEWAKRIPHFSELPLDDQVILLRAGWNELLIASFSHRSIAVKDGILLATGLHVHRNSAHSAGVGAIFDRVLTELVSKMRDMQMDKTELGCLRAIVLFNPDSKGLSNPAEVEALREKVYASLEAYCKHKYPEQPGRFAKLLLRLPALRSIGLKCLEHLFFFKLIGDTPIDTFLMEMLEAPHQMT

Regarding `Nc1ccccc1Cl`, the Potency entry in [1], in test [2], in [3], in test [4], in test [5] and in test [6] was “inactive” in each case. The Potency entry in [7], in test [8], in [9], in test [10], in test [11] and in test [12] was “inactive” in each case. The Potency result in [13], in test [14], in test [15], in test [16] and in test [19] was “inactive” in each case. Moreover, the max response in [17] was -3.04%; in [18], 23.6% (inactive). For the same compound, the activation in test [20] is 0.951% (inactive).
Turning to `CC(C)(C)OOC(C)(C)C`, the Potency entry in test [1], in [2], in test [3], in test [4], in test [5] and in test [6] was “inactive” throughout. Also, the Potency entry in test [7], in [8], in test [9], in test [10], in test [11] and in test [12] was “inactive” each time. Also, the Potency result in test [13], in [14], in [15], in [16] and in [19] was “inactive” each time. For the same compound, the max response is -12.4% in test [17] and 11.6% (inactive) in [18]. For the same compound, the activation in [20] is -0.903% (inactive).
`CCC[CH2][Sn]([Cl])([Cl])[Cl]`: the Potency entry in test [1], in test [2], in test [3], in test [4], in test [5] and in test [6] was “inactive” each time. Moreover, the Potency entry in test [7], in [8], in [9], in [10], in test [11] and in test [12] was “inactive” each time. Also, the Potency result in [13], in test [14], in test [15], in [16] and in test [19] was “inactive” in each case. The max response in test [17] is -9.08% and -6.63%; in test [18], -1.26% (inactive) and -2.57% (inactive). The activation in [20] is 0.348% (inactive) and 0.965% (inactive).
As for `CC(C)(c1ccccc1)c1ccc(O)cc1`, the Potency entry in [1], in test [2], in [3], in test [4], in [5] and in test [6] was “inactive” in each case. Besides, the Potency result in test [7], in test [8], in [9], in test [10], in test [11] and in test [12] was “inactive” in each case. Moreover, the Potency entry in test [13], in test [14], in [15] and in test [16] was “inactive” throughout. Besides, the figures for the max response in test [17] and in test [18] were -11.5% and -3.65% (inactive), respectively. For the same compound, the Potency in test [19] is 26.6 µM (active). For the same compound, the activation in test [20] is 0.0169% (inactive) and 0.603% (inactive).
For `Cc1ccc2ccccc2c1`, the Potency entry in test [1], in [2], in test [3], in test [4], in [5] and in test [6] was “inactive” throughout. Also, the Potency entry in test [7], in test [8], in test [9], in [10], in test [11] and in test [12] was “inactive” in each case. Besides, the Potency result in test [13], in test [14], in test [15], in test [16] and in [19] was “inactive” each time. For the same compound, the values for the max response in test [17] and in [18] were -12.4% and -9.3% (inactive), respectively. Besides, the activation in test [20] was 1.58% (inactive).
For `c1ccc(-c2ccccc2)cc1`, the Potency result in test [2], in test [3], in [4], in test [5], in test [6] and in [7] was “inactive” each time. Also, the Potency result in [8], in test [9], in test [10], in [11], in test [12] and in test [13] was “inactive” each time. Besides, the Potency entry in test [14], in test [15] and in test [19] was “inactive” throughout. Further, the max response in [17] is -7.26% and -12.6%; in [18] it was -4.53% (inactive) and 7.05% (inactive). The activation in test [20] is -0.623% (inactive) and 2.83% (inactive).
